Activity calls are given as the source filed them.

For assay [1], the system named is Plasmodium falciparum Sir2 (PF13_0152, Sir2A). Nature of the assay: Plasmodium falciparum Sir2A binding compounds – biochemical, small-molecule microarray, 635 nm fluorescence, primary screen (AID 1098).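 Note: score merges spot fluorescence intensity with its signal-to-noise ratio.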 Particulars: fluorescence 635 nm, higher = more signal.
A short description of assay [2]: probe aDKK1 binding to arrayed compounds – biochemical, biotinylated probe, 635/667 nm fluorescence, primary screen (AID 1099).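 Note: score merges 667nm spot fluorescence with signal to noise across triplicate slides; reference of the scale not given here.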 Conditions: small-molecule microarray, higher = more signal.
A short description of assay [3]: probe aCHRDL2 binding to arrayed compounds – biochemical, biotinylated probe, 635/667 nm fluorescence, primary screen (AID 1100). Particulars: small-molecule microarray, higher = more signal.
The nature of assay [4]: change in splice reporter luminescence, either direction, cell-based, HEK293, spliceosome inhibition project, primary screen (AID 1101).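 Note: HEK293 cells carrying a splicing-competent luciferase reporter gene; test concentration not given here.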 Conditions: HEK293 splicing luciferase reporter, 24 h, higher = more signal, called active from +8 up or from −8 down.
Assay [5] has as its target Fibroblast growth factor 10 (Homo sapiens) (UniProt O15520). Nature of the assay: compounds binding fibroblast growth factor 10 – biochemical, small-molecule microarray, 635 nm fluorescence, primary screen (AID 1102). Particulars: FGF10 binding, fluorescence 635 nm, higher = more signal.
Assay [6] concerns glycogen synthase kinase-3 (GSK3A per assay name; protocol says GSK3B). Nature of the assay: compounds binding glycogen synthase kinase-3 – biochemical, small-molecule microarray, 635 nm fluorescence, GSK3A, primary screen (AID 1103). Note: the record names both GSK3A and GSK3B. Particulars: fluorescence 635 nm, higher = more signal.
Assay [7] addresses Epidermal growth factor receptor (Homo sapiens) (UniProt P00533). Briefly: compounds binding epidermal growth factor receptor – biochemical, small-molecule microarray, 635 nm fluorescence, primary screen (AID 1104).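 Note: score merges 667 nm emission intensity with spot signal to noise over triplicate slides.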 Conditions: EGFR binding, higher = more signal.
Assay [8] concerns the target Follistatin-related protein 3 (Homo sapiens) (UniProt O95633). Briefly: compounds binding follistatin-related protein 3 – biochemical, small-molecule microarray, 635 nm fluorescence, primary screen (AID 1105).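 Note: score merges emission near 667 nm and signal to noise per printed spot across three slides.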 Conditions: FSTL3 binding, higher = more signal.
The target of assay [9] is Dickkopf-related protein 1 (Homo sapiens) (UniProt O94907). Nature of the assay: small molecules binding DKK1 protein – biochemical, small-molecule microarray, 635 nm fluorescence scan, primary screen (AID 1106).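 Note: score merges emission near 667 nm with signal to noise over three replicate slides.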 Conditions: higher = more signal.
Chain of Dickkopf-related protein 1 (Homo sapiens) (O94907 whole entry, looked up): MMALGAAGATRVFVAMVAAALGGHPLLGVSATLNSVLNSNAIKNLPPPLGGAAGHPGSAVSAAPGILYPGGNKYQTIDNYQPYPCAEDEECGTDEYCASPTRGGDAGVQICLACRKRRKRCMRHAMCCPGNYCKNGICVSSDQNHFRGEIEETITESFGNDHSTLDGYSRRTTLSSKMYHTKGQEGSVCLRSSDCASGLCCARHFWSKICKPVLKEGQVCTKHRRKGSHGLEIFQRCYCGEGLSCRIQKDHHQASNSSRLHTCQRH
For assay [10], the system named is Inhibin beta A chain (activin A). Nature of the assay: small molecules binding activin A – biochemical, small-molecule microarray, 635 nm fluorescence scan, primary screen (AID 1107).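 Note: mouse activin A protein probed at 4.33 µg/mL on printed slides; score merges bound-protein fluorescence near 667 nm with spot signal-to-noise.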 Particulars: INHBA, higher = more signal.

Chain of Fibroblast growth factor 10 (Homo sapiens) (O15520 whole entry, looked up): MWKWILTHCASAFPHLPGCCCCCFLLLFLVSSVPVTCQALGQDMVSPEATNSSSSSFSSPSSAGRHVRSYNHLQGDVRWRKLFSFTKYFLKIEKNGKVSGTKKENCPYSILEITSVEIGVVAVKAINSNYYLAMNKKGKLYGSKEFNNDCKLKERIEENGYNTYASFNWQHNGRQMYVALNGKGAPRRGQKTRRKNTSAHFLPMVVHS
Chain of Epidermal growth factor receptor (Homo sapiens) (P00533 whole entry, looked up): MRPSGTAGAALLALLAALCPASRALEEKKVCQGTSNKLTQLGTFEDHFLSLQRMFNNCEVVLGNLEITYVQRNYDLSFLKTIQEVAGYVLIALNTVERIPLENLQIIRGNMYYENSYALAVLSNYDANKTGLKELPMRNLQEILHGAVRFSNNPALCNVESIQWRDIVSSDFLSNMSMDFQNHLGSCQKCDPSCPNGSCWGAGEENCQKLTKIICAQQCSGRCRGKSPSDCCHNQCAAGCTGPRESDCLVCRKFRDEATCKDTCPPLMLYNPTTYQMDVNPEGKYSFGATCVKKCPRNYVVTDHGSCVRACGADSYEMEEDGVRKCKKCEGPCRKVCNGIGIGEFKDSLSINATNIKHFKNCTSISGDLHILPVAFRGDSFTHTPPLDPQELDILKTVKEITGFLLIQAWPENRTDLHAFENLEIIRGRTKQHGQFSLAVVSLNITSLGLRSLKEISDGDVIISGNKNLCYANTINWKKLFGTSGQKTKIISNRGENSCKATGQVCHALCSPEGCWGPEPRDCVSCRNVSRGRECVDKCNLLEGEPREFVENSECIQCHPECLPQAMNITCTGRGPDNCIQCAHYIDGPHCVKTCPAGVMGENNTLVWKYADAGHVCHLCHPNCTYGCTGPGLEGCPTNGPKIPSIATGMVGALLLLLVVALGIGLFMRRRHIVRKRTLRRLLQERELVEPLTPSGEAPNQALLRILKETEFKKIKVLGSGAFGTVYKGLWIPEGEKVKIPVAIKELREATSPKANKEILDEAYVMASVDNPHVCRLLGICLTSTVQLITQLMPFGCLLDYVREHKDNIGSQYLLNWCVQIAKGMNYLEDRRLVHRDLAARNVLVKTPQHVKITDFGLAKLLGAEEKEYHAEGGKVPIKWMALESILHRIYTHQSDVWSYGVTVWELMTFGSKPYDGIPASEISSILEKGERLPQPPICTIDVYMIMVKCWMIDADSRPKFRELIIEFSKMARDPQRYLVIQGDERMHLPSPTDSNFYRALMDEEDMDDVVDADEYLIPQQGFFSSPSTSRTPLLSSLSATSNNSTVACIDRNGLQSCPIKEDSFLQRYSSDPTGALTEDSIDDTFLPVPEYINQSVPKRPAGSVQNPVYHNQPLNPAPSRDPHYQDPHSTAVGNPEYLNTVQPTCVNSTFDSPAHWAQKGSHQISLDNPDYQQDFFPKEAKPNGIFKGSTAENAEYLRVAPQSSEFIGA
Chain of Follistatin-related protein 3 (Homo sapiens) (O95633 whole entry, looked up): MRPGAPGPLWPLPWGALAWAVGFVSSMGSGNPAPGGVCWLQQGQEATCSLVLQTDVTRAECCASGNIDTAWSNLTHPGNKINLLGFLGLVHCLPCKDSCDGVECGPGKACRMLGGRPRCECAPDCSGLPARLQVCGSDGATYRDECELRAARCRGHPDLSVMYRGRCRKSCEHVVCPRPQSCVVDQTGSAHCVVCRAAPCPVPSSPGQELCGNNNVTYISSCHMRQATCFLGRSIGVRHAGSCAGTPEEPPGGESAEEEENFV

Regarding `C=C(CCCC)C(=O)CC[C@H](OC(=O)c1cccnc1)c1ccc(CO)o1`, the composite z-score in [1] was 1.3; in assay [2] it was -0.013; in assay [3], -0.519; in [5], 1.13; in [6], 1.17; in assay [7], 0.266. The composite z-score turned out to be 1.3 in assay [8], 1.36 in assay [9] and 1.19 in assay [10]. The z-score in assay [4] was 0.981 (inactive).
For the compound `COCCOC(=O)N1C(=O)[C@@]2(c3ccccc31)[C@H](C(N)=O)[C@H]1C(=O)O[C@H](c3ccccc3)[C@H](c3ccccc3)N1[C@@H]2c1ccc(OCCO)cc1`, the composite z-score in assay [1] is 0.537; in assay [2], -0.122; in assay [3], 0.093; in assay [5] it was 1.08; in assay [6] it was 1.3; in assay [7] it was 0.0401. Further, the composite z-score in assay [8] is 1.1; in assay [9], 0.253; in assay [10] it was 0.319. The z-score in assay [4] is 0.172 (inactive).
As for `CN1C(=O)[C@]2(CCC(=O)OC(C)(C)C)N=C(c3ccc(OCCCO)cc3)O[C@@H]2c2ccccc21`, the composite z-score is 1.14 in assay [1]; -0.0732 in assay [2]; 0.651 in assay [3]; 1.38 in assay [5]; 1.29 in assay [6]; -0.0099 in [7]. Also, the composite z-score in assay [8] is 0.659; in [9] it was 0.297; in assay [10] it was 0.643. In addition, in assay [4], the z-score was -0.432 (inactive).
In the case of `NC(=O)NCC#Cc1ccc2c(c1)[C@]1(C(=O)N2)[C@H](C(=O)N2CCCCCCC2)[C@H]2C(=O)O[C@H](c3ccccc3)[C@H](c3ccccc3)N2[C@@H]1c1ccc(O)cc1`, the composite z-score in assay [1] is 1.63; in [2], 2.7; in assay [3], 1.47; in assay [5] it was 1.4; in assay [6], 0.919; in [7], 1.27. Besides, the composite z-score in [8] came out at 1.51; in [9], 1.63; in assay [10] it was 1.49. Further, the z-score in assay [4] is -0.15 (inactive).
With `C=CC[C@]1(C(=O)OC)N=C(c2ccc(OCCCO)cc2)O[C@H]1c1ccccc1N=[N+]=[N-]`, the composite z-score came out at 1.54 in [1]; 1.21 in assay [2]; 0.865 in [3]; 1.25 in assay [5]; 1.31 in [6]; 1.19 in assay [7]. In addition, the figures for the composite z-score in [8], in assay [9] and in assay [10] were 1.37, 1.26 and 0.826, respectively. In addition, in assay [4], the z-score is -1.4 (inactive).
On to `C=C(COC)/C(=C/C[C@H](OC(=O)c1ccncc1)c1ccc(OCCO)cc1)c1cc(C(=O)OC)ccc1OC`, for which the composite z-score in [1] was 0.674; in assay [2], 0.17; in assay [3], 0.118; in [5], 1.47; in assay [6], 0.32; in assay [7], -0.0503. Moreover, the composite z-score in [8] was 0.967; in [9], 0.8; in assay [10] it was 1.04. Besides, the z-score in [4] is -0.767 (inactive).
As for `CCOC(=O)C[C@H]1[C@H](OC(=O)Cc2ccc3c(c2)OCO3)[C@@H](NC(=O)c2ccccc2)c2cc(OCCCO)ccc2N1C(=O)Cc1ccc(OC)cc1`, the composite z-score was -0.1 in [1]; -0.386 in assay [2]; -0.167 in assay [3]; 0.236 in assay [5]; 0.227 in assay [6]; 0.237 in [7]. Further, the composite z-score in [8] was 0.339; in assay [9], 0.0486; in assay [10] it was -0.296. The z-score in assay [4] was -2.62 (inactive).
For `COc1ccc([Si](C)(C)[C@H]2[C@H](CC(=O)N3Cc4ccccc4C[C@H]3CO)O[C@@]3(C(=O)N(Cc4cccc(N5C(=O)c6cccc7cccc5c67)c4)c4ccccc43)[C@@H]2C)cc1`, the composite z-score in assay [1] is 1.63; in [2], -0.37; in [3], -0.151; in assay [5] it was 1.31; in [6], 0.627; in assay [7], 0.774. The composite z-score in assay [8] was 1.28; in assay [9], 0.948; in assay [10], 1.2. Besides, in assay [4], the z-score is -1.87 (inactive).
Take `COCCOC(=O)N1C(=O)[C@@]2(c3cc(C#Cc4ccc(OC)cc4)ccc31)[C@H](c1ccc(OCCO)cc1)N1[C@H](c3ccccc3)[C@H](c3ccccc3)OC(=O)[C@H]1[C@@H]2C(=O)N1CCCCCCC1`: the composite z-score in assay [1] worked out at 1.7; in assay [2], 2.22; in assay [3], 1.36; in assay [5], 0.821; in assay [6], 1.24; in assay [7], 0.719. In addition, the results for the composite z-score in assay [8], in assay [9] and in [10] were 1.52, 1.29 and 1.65, respectively. Further, the z-score in assay [4] was -1.58 (inactive).
As for `C[C@@H](OCc1ccccc1)C1NC(=O)[C@@]23C(=O)N[C@@H](Cc4ccccc4)C2[C@H](C)[C@@]2(C)O[C@H]2C3/C=C/C/C=C\CNC(=O)[C@H](Cc2ccccc2)NC1=O` (stereo not given in full), the composite z-score in [1] is 0.21; in assay [2], -0.288; in [3], -0.743; in assay [5] it was 1.35; in [6], 0.297; in assay [7], 0.12. Further, the composite z-score worked out at 0.869 in [8], 0.443 in assay [9] and 1.08 in assay [10]. Further, the z-score in assay [4] was -0.708 (inactive).
Regarding `CCOC(=O)C[C@H]1[C@H](OC(=O)c2ccc(-c3ccccc3)cc2)[C@@H](NC(=O)CC(C)C)c2cc(OCCCO)ccc2N1C(=O)Cc1ccc(OC)cc1`, the composite z-score was -0.146 in assay [1]; 0.448 in assay [2]; 0.624 in [3]; 0.22 in [5]; 0.0434 in [6]; -0.263 in assay [7]. The composite z-score was -0.195 in assay [8], -0.204 in [9] and -0.353 in [10]. In addition, in assay [4], the z-score is -0.463 (inactive).
Regarding `CO[C@H]1O[C@H](CO)[C@@H](OC(=O)Nc2ccc(C(F)(F)F)cc2)[C@H](OC(=O)Nc2ccccc2-c2ccccc2)[C@H]1OC(=O)Nc1ccccc1-c1ccccc1`, the composite z-score in assay [1] was found to be 1.29; in [2], 0.13; in [3] it was 0.411; in assay [5], 1.52; in [6], 1.35; in assay [7], 0.223. The composite z-score in [8] was 1.15; in [9] it was 0.162; in assay [10], 0.436. Further, the z-score in assay [4] was -1.03 (inactive).
In the case of `C=C(/C(=C/C[C@H](OC(=O)c1ccncc1)c1ccccc1OCCO)c1cc(C(=O)OC)ccc1OC)C(C)C`, the composite z-score is 0.748 in [1]; -0.0168 in assay [2]; 0.253 in assay [3]; 1.54 in [5]; 0.33 in [6]; -0.105 in [7]. The composite z-score in assay [8] worked out at 1.1; in assay [9], 0.599; in assay [10] it was 1.25. For the same compound, in [4], the z-score was -0.361 (inactive).
For the compound `CC1(C)OC[C@@]23C=C(Br)[C@@H](C[C@H]12)[C@@]1(CO1)C3=O`, the composite z-score in assay [1] is 0.0908; in [2] it was -0.123; in [3], -0.567; in [5], 0.447; in assay [6] it was 0.691; in assay [7], 0.376. Besides, the composite z-score in [8] worked out at 0.564; in assay [9] it was 0.356; in assay [10], 0.174. For the same compound, the z-score in assay [4] is 0.0884 (inactive).
For the compound `COC(=O)[C@@]1(Cc2ccccc2)[C@H]2c3cc(C(=O)N4CCCC4)n(Cc4ccc(C(F)(F)F)nc4)c3C[C@H]2CN1C(=O)c1ccccc1`, the composite z-score in assay [1] was found to be 1.28; in assay [2], 0.568; in assay [3], 1.02; in assay [5] it was 0.881; in assay [6], 1.32; in assay [7], 0.0424. The composite z-score in assay [8] was 1.1; in assay [9], -0.269; in [10], 0.634. For the same compound, in [4], the z-score was -0.434 (inactive).
Turning to `CCCC[C@@H]1C[C@H]1[C@@H](NC(=O)c1ccc(C(F)(F)F)cc1)c1ccc(C(=O)OC)cc1`, the composite z-score in assay [1] was determined as 0.234; in assay [2], 0.172; in assay [3], 0.158; in assay [5] it was 0.743; in [6], 0.352; in assay [7], 0.6. For the same compound, the composite z-score in assay [8] was determined as 1.09; in assay [9], 0.583; in assay [10] it was 1.32. For the same compound, the z-score in assay [4] is -1.22 (inactive).

The values are drawn from PubChem BioAssay.
